From PubChem
FBW7 activator = FBW7 E3 ligase activators, primary screen, biochemical, AlphaScreen, human; AlphaScreen FBW7–phospho-cyclin E peptide binding, activator screen; 650,000 compounds, 0.13% hits; AID 1259310, 2017; normalized activity (activation), % at 26.1 µM; in the data active = normalized activity above about 1.9%;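 also: purified mutant Fbw7 with reduced substrate affinity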
TEAD-YAP inh = TEAD-YAP interaction inhibition, primary screen, TEAD-YAP interaction inhibitor project, luminescence, HEK-TIYL cells; TEAD-Gal4/YAP UAS-luciferase luminescence; inhibition, % at 9.12 µM; 640,000 compounds, 1.4% hits; AID 1259422, 2018; in the data active = inhibition above about 32%;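 also: 0% = median of test compound wells and 100% = reference inhibitor wells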
GPR151 ag = activators of human GPR151, primary screen, cell-based, PathHunter beta-arrestin, luminescence; G-protein coupled receptor 151 (Homo sapiens), Q8TDV0; PathHunter beta-arrestin GPR151 cells; activation, % at 11.2 µM; 650,000 compounds, 1% hits; in the data active = activation above about 4.9%;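 also: 0% = median of compound wells and 100% = cells with positive control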
Target sequence (Q8TDV0 whole entry, looked up): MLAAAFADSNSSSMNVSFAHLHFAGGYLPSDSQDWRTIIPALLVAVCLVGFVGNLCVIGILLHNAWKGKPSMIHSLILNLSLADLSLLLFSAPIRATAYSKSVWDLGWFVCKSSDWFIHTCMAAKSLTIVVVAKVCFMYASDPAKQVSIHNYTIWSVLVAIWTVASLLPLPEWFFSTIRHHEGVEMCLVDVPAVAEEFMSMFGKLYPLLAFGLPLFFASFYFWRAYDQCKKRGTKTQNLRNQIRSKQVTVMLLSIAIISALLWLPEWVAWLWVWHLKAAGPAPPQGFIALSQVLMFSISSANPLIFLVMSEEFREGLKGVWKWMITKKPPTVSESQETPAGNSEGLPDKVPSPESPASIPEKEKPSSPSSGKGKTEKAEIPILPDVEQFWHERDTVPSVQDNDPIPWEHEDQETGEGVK
MITF primary = MITF inhibitors, primary screen, biochemical, AlphaScreen, human; Microphthalmia-associated transcription factor (Homo sapiens), O75030; AlphaScreen MITF homodimerization, bead proximity signal; inhibition, % at 2.6 µM; 650,000 compounds, 0.91% hits; AID 1259374, 2018; in the data active = inhibition above about 50%;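 also: 0% = vehicle wells with protein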
* hit, by the source's call. The list is not random: actives were taken first. Their share in the collection is about 3.5%.

What do the screens show for `Cc1ccc(N2C(=O)NC(=O)/C(=C\c3ccc([N+](=O)[O-])o3)C2=O)cc1C`?
FBW7 activator: 0; TEAD-YAP inh: 6; GPR151 ag: 0; MITF primary: 33

Results for CCN(CC)C(=O)C1CCCN1S(=O)(=O)c1cccc2nsnc12 (centres undefined) ?
FBW7 activator: 0; TEAD-YAP inh: -1; GPR151 ag: 2; MITF primary: 11

How did CN1CCN(c2cc(N3CCN(CCC#N)CC3)c([N+](=O)[O-])cc2F)CC1 do in these assays?
FBW7 activator: 0; TEAD-YAP inh: 9; GPR151 ag: 0; MITF primary: 5

What do the screens show for `COc1ccc(CCNc2nc(-c3ccc(C(=O)N4CCN(C)CC4)cc3)nc3c2ncn3-c2ccccc2)cc1`?
FBW7 activator: 0; TEAD-YAP inh: 41*; GPR151 ag: -2; MITF primary: 8

What do the screens show for `CCN(CC)c1ccc(/C=N/Nc2nonc2N)cc1`?
FBW7 activator: 0; TEAD-YAP inh: -27; GPR151 ag: 0; MITF primary: 3

Results for COc1cc(/C=C(/C#N)C(=O)Nc2ccc(O)cc2)cc(Br)c1O ?
FBW7 activator: 0; TEAD-YAP inh: 43*; GPR151 ag: 2; MITF primary: 0

What do the screens show for `CCOCCCNC(=O)/C(C#N)=C/c1cc(OC)c(O)c([N+](=O)[O-])c1`?
FBW7 activator: 0; TEAD-YAP inh: 48*; GPR151 ag: -1; MITF primary: 20

How did O=C(N/N=C/c1cccnc1)c1ccc(Br)o1 do in these assays?
FBW7 activator: 0; TEAD-YAP inh: -50; GPR151 ag: -1; MITF primary: 3

Results for CC(C)(C)NC(=O)C1CCN(Cc2ccccc2Cl)CC1 ?
FBW7 activator: 0; TEAD-YAP inh: 4; GPR151 ag: 0; MITF primary: 32

How did CCC(CC)=N/N=C1/NC(=O)C(CC(=O)Nc2ccc(C(=O)O)cc2)S1 (centres undefined) do in these assays?
FBW7 activator: 0; TEAD-YAP inh: 3; GPR151 ag: -1; MITF primary: 21

Results for O=C(NC1CC1)c1ccc2cncc(-c3cc4ccccc4o3)c2n1 ?
FBW7 activator: 0; TEAD-YAP inh: 50*; GPR151 ag: -1; MITF primary: 2

Results for CC1=C(C(=O)OC2CCCC2)C(c2cc3c(cc2Br)OCO3)C2=C(CC(C)(C)CC2=O)N1 (centres undefined) ?
FBW7 activator: 0; TEAD-YAP inh: -3; GPR151 ag: 1; MITF primary: -2

What do the screens show for `CS(=O)(=O)N(CC1CC1)C1CCN(CCc2ccccn2)CC1`?
FBW7 activator: 0; TEAD-YAP inh: 6; GPR151 ag: 0; MITF primary: -8

What do the screens show for `O=C(N1CCCCC1)n1nnc2ccccc21`?
FBW7 activator: 1; TEAD-YAP inh: 75*; GPR151 ag: 0; MITF primary: 2

What do the screens show for `COc1cccc(N2CCN(C(=O)c3[nH]c(C)c(C(C)=O)c3C)CC2)c1`?
FBW7 activator: 0; TEAD-YAP inh: 40*; GPR151 ag: 2; MITF primary: 2

Results for O=C(Cc1ccc(N2CCC(NCCn3ccnc3)CC2)cc1)NCc1ccccc1 ?
FBW7 activator: 0; TEAD-YAP inh: 47*; GPR151 ag: 1; MITF primary: 5

What do the screens show for `CCN(CC)c1ccc(NC(=O)c2cc3ccccc3oc2=O)cc1`?
FBW7 activator: 1; TEAD-YAP inh: -40; GPR151 ag: 0; MITF primary: 16

How did Cc1ccc2nc(NC(=O)CSCC(=O)OCC(=O)c3ccccc3)sc2c1 do in these assays?
FBW7 activator: 0; TEAD-YAP inh: 68*; GPR151 ag: -1; MITF primary: 2

How did Cc1ccc2nc(-c3ccc(O)c(O)c3)cn2c1 do in these assays?
FBW7 activator: 0; TEAD-YAP inh: 54*; GPR151 ag: -7; MITF primary: 0

How did CN(C)/C=C/C=C/C=C1\CCC/C(=C\C=C\N(C)C)C1=O do in these assays?
FBW7 activator: 0; TEAD-YAP inh: 8; GPR151 ag: -1; MITF primary: 78*

How did CC/C=C\C[C@H](O)/C=C/[C@H]1C(=O)C[C@H](O)[C@@H]1C/C=C\CCCC(=O)O do in these assays?
GPR151 ag: 0; MITF primary: 14

Results for c1ccc(COc2ccc(OCCN3CCCC3)cc2)cc1 ?
FBW7 activator: 0; TEAD-YAP inh: -21; GPR151 ag: 0; MITF primary: 6

What do the screens show for `COc1cc(C=C2C(=O)NC(=O)NC2=O)ccc1OCc1cccc(C(=O)O)c1`?
FBW7 activator: 0; TEAD-YAP inh: 81*; GPR151 ag: -7; MITF primary: 5

How did CCN(CCC(=O)Nc1ccc(F)cc1)Cc1ccccc1 do in these assays?
FBW7 activator: 0; TEAD-YAP inh: 4; GPR151 ag: -1; MITF primary: 4

How did CCN1CCN(c2ncc(-c3ccccc3)cc2C=O)CC1 do in these assays?
FBW7 activator: 0; TEAD-YAP inh: 36*; GPR151 ag: 2; MITF primary: -2

Results for Cc1cccc(N2C(=O)NC(=O)/C(=C/c3ccc(I)o3)C2=O)c1 ?
FBW7 activator: 0; TEAD-YAP inh: -3; GPR151 ag: -2; MITF primary: 58*

What do the screens show for `COc1ccc(-n2cc(C(=O)Nc3cc(OC)ccc3OC)c3ccccc3c2=O)cc1`?
FBW7 activator: 0; TEAD-YAP inh: 5; GPR151 ag: 0; MITF primary: 7

How did COc1ccc(NC(=O)N(C(C)C)C2CCN(C(C)=O)CC2)c(OC)c1 do in these assays?
FBW7 activator: 0; TEAD-YAP inh: -4; GPR151 ag: 1; MITF primary: 4

Results for COc1ccc(C(=O)N/N=C(\C)CC(=O)Nc2ccccc2Br)cc1OC ?
FBW7 activator: 0; TEAD-YAP inh: 41*; GPR151 ag: -2; MITF primary: -12

What do the screens show for `O=C(CCCc1ccccc1)Nc1ccccc1`?
FBW7 activator: 0; TEAD-YAP inh: -60; GPR151 ag: 0; MITF primary: 12

How did CCC(=O)N1c2c(C)cc(C)cc2-c2c(ssc2=S)C1(C)C do in these assays?
FBW7 activator: -1; TEAD-YAP inh: 6; GPR151 ag: 1; MITF primary: 26

How did CCCOc1ccc(C(C)=O)cc1Cc1c(O)nc(SCc2ccccc2)[nH]c1=O do in these assays?
FBW7 activator: 0; TEAD-YAP inh: 8; GPR151 ag: 1; MITF primary: 12

How did O=C1C(Cl)=C(NCCc2ccccc2)C(=O)N1c1ccc(Br)cc1 do in these assays?
FBW7 activator: 0; TEAD-YAP inh: 12; GPR151 ag: 0; MITF primary: -9

Results for O=C(Nc1cccc(O)c1)c1cc(-c2ccc3c(c2)OCO3)on1 ?
FBW7 activator: 0; TEAD-YAP inh: 97*; GPR151 ag: -5; MITF primary: -1
